# BAZ2B block – qHTS Assay for Inhibitors of BAZ2B | AID 504333, 2011 | AlphaScreen BAZ2B-H3K14Ac peptide displacement | Bromodomain adjacent to zinc finger domain protein 2B (Homo sapiens), Q9UIF8 | Potency, µM (top dose mostly 114 µM), for the others: at the highest dose activity change, negative = inhibition, usual class: inhibitors | hit rate 4.4% among 360,000; also: potency is read from the fitted curve at half-maximal effect; % is scaled to controls: 0 for no effect and ±100 for the full control effect; nearly all actives have a fitted effect of over 60% in size
#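 BAZ2B 50 nM plus b-H3(5-23)K14Ac 50 nM, PBS pH 7.4/0.01% Tween-20, 30 min RT; compound added (max 110 uM), 30 min RT; streptavidin donor/Ni-chelate acceptor beads 10 ug/mL final, 20 min dark; AlphaScreen read.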
# Six1-Eya2 inh – qHTS Assay for Inhibitors of the Six1/Eya2 Interaction; AID 651725, 2012; AlphaScreen GST-Six1/His-Eya2 binding, biochemical; active compounds read low; activity change, % (concentration not given with the values); hit rate 0.56% among 360,000; in the data active = activity change below about -65%; inconclusive = mostly about -30% to -63%; also: % is scaled to controls: 0 for no effect and ±100 for the full control effect
#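 Compounds are tested against tagged Six1 and Eya2 proteins bridged by glutathione donor and nickel acceptor beads; after a one-hour incubation at 37 °C without light, AlphaScreen emission is recorded.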
# HP1b chromo inh – HTS for Inhibitors of HP1-beta Chromodomain Interactions with Methylated Histone Tails | Chromobox protein homolog 1 (Homo sapiens), P83916 | AlphaScreen HP1-beta / biotin-H3K9me3 peptide binding | Potency, µM (doses to about 114 µM), for inactives: at the highest dose activity change, negative = inhibition, actives largely listed as inhibitors | hit rate 0.56% among 390,000 | AID 540317, 2011; also: potency is read from the fitted curve at half-maximal effect; nearly all actives have a fitted effect of over 70% in size
#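 HP1-beta protein (50 nM final) preincubated 30 min at room temperature with biotinylated H3(1-18)K9me3 peptide (50 nM) in PBS pH 7.4, 0.01% Tween-20, then compound added for 30 min. AlphaScreen streptavidin donor/nickel chelate acceptor beads (10 ug/mL final), 30 min dark, luminescence read.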
# JMJD2A Tudor inh – qHTS Assay for Inhibitors of JMJD2A-Tudor Domain; Lysine-specific demethylase 4A (Homo sapiens), O75164; hit rate 4.4% among 390,000; Potency, µM (top dose mostly 114 µM), for the others: at the highest dose activity change, negative = inhibition, hits mostly inhibitors; AlphaScreen JMJD2A-Tudor / H3K4me3 peptide binding; also: potency is read from the fitted curve at half-maximal effect; % is scaled to controls: 0 for no effect and ±100 for the full control effect; nearly all actives have a fitted effect of over 50% in size
# G9a inh – qHTS Assay for Inhibitors of Histone Lysine Methyltransferase G9a. Potency, µM (highest dose often 102 µM), for the others: at the top dose activity, negative = inhibition, most hits filed as inhibitors. hit rate 8.8% among 350,000. Histone-lysine N-methyltransferase EHMT2 (Homo sapiens), Q96KQ7. G9a H3K9 monomethylation, AlphaScreen, 2 h; also: potency is read from the fitted curve at half-maximal effect; % is scaled to controls: 0 for no effect and ±100 for the full control effect; nearly all actives have a fitted effect of over 75% in size
#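 AlphaScreen detection with an anti-monomethyl H3K9 antibody quantified product after a 2 h room-temperature reaction containing 500 nM biotinylated H3K9 peptide, 20 µM SAM and 20 nM enzyme, which had been preincubated 15 min with compound.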
# CtBP-E1A inh – qHTS Assay for Inhibitors of the CtBP/E1A Interaction; activity change, % (no concentration beside the values); CtBP / adenovirus E1A interaction (AlphaScreen); hit rate 0.49% among 340,000; AlphaScreen GST-E1A/His-CtBP binding, 1536-well; active compounds read low; in the data active = activity change below about -65%; inconclusive = mostly about -30% to -63%; also: % is scaled to controls: 0 for no effect and ±100 for the full control effect
#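 In 5 uL wells, 23 nL compound meets equimolar GST-E1A and His-CtBP (5X stock 125 nM each) for 2 h, 37 °C. Beads (5X, 50 ug/mL) then 1 h, 37 °C, dark.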
# Active calls of the source: *; ? = inconclusive; / = no result shown; [ ] = dose if it differs, or a comment. In the library only some 10% were active in any assay of this set; here they are far more common. Unless noted, calls follow the shape of the dose curve; as a rule, active = well fitted inhibition curve with a large enough effect; inconclusive = small, poorly fitted or top-dose-only effect; inactive = no such curve, though single readings can be large or run the other way.
SMILES,BAZ2B block,Six1-Eya2 inh,HP1b chromo inh,JMJD2A Tudor inh,G9a inh,CtBP-E1A inh
CC1(c2ccccc2)NC(=O)N(CC(=O)Nc2ccc(N3CCOCC3)cc2N2CCOCC2)C1=O (centres undefined),4.7%,-4.8,4.5%,0.7%,56.2µM*,-5.6
CCOc1ccc(-c2c(C(=O)N/N=C/c3c[nH]c4ccccc34)nnn2-c2nonc2N)cc1,-10.4%,-4.1,22.2%,-5.8%,/,-17.8
Cc1cc(C)c(-c2nc3ccccc3s2)[nH]1,-22.9%,-2.6,-2.0%,-21.2%,50.1µM*,1.2
Cc1sc2ccccc2[n+]1CC(=O)O,-10.5%,2.4,52.3%,?,?,2.7
Cc1csc(N2CCN(c3cc4c(cc3Cl)nc(-c3ccncc3)n4CCCN3CCCC3)CC2)n1,?,-7.8,3.4%,56.2µM*,10µM*,-0.6
Cc1cc(C)cc(OCC(=O)N(Cc2ccc(N(C)C)cc2)C2CCS(=O)(=O)C2)c1 (centres undefined),39.8µM*,0.0,?,63.1µM*,-113.5%[59 µM],-2.4
Brc1ccccc1OCCCCCN1CCOCC1,56.2µM*,3.6,?,4.47µM*,39.8µM*,9.2
COC(=O)c1ccc(C2/C(=C(/O)c3ccc(Cl)cc3)C(=O)C(=O)N2C2CCS(=O)(=O)C2)cc1 (centres undefined),?,10.5,-15.6%,89.1µM*,44.7µM*,11.7
Cc1nnc(-c2ccc(N3CCCCCC3)c([N+](=O)[O-])c2)o1,?,-6.8,-12.0%,?,44.7µM*,/
CCOc1ccc(-c2cn3c(n2)sc2cc(C(=O)NCCCc4ccccc4)ccc23)cc1,-15.8%,/,39.2%,4.3%,22.4µM*,/
O=C(CCCN1C(=O)/C(=C/c2ccccc2Cl)SC1=S)Nc1ccccn1,?,-12.2,?,17.8µM*,12.6µM*,4.3
COc1cc2sc(-c3ccc(S(C)(=O)=O)cc3)c(C#CCO)c2cc1OC,/,?,50.5%,-19.3%,/,?
Cc1ccc(CC(=O)Nc2ccncc2)cc1,14.8%,7.5,46.2%,-22.9%,50.1µM*,/
CCc1ccccc1NC(=O)c1ccc2c(O)c(S(=O)(=O)c3ccc(OC)cc3)c(=O)[nH]c2c1,-9.7%,0.2,-8.5%,20µM*,-0.6%[59 µM],0.0
NC(=S)N/N=C1/CCSc2ccc3ccccc3c21,50.1µM*,-14.5,?,-10.5%[11.4 µM],44.7µM*,/
Cc1cc(C)n(-c2nc(SCCN(C)C)c3c4c(sc3n2)CCCC4)n1,?,-19.3,2.4%,56.2µM*,/,-18.4
Cc1ccc(NC(=O)C2CC(=O)n3ncnc3N2)cc1C (centres undefined),-27.1%,0.4,38.1%,2.2%,56.2µM*,0.0
Cc1cc(C(=O)NNc2ccc(F)cc2)no1,3.2%,6.0,37.2%,-3.5%,28.2µM*,8.4
CNS(=O)(=O)c1cn(CC(=O)Nc2ccc(F)cc2F)cc1S(=O)(=O)NC,-8.1%,/,26.0%,-4.1%,-20.4%[59 µM],/
O=C(C[n+]1ccccc1)N/N=C/c1ccc(Cl)cc1,50.1µM*,-21.9,24.8%,?,-0.6%[12.7 µM],-12.1
COc1ccccc1OCCC(=O)Nc1ccc2c(c1)OCO2,/,5.3,22.8%,-15.2%,/,/
Cc1cc(C)nc(NS(=O)(=O)c2ccc(NC(=O)c3ccc(S(=O)(=O)N4CC(C)OC(C)C4)cc3)cc2)n1 (centres undefined),4.4%,5.6,22.4%,-12.1%,8.91µM*,-10.5
Cc1ccc(OCCN2CCN(CC(O)Cn3c4ccccc4c4ccccc43)CC2)cc1 (centres undefined),20µM*,/,/,/,8.91µM*,/
COc1ccc(-c2coc3cc4oc(=O)c(CC(=O)O)c(C)c4cc23)cc1,-2.3%,3.3,24.6%,5.7%,53.1%,3.7
CCNC(=O)C1(C)CCN(Cc2ccc(C#N)cc2)C1 (centres undefined),/,2.0,/,/,/,1.5
SMILES,BAZ2B block,Six1-Eya2 inh,HP1b chromo inh,JMJD2A Tudor inh,G9a inh,CtBP-E1A inh
N#Cc1c(NC(=O)c2cnn3cccnc23)sc2c1CCCC2,-15.6%,2.0,-4.9%,-6.9%,39.8µM*,-3.3
CC(=O)[C@]1(O)Cc2c(O)c3c(c(O)c2[C@@H](O[C@H]2C[C@H](N)[C@H](O)[C@H](C)O2)C1)C(=O)c1ccccc1C3=O,/,-22.5,-37.9%,?,13.4µM*,-28.9
COc1cc2c(cc1OC)n(CC(=O)c1ccc(C)cc1)c(=O)n1nc(CCn3nc(C)cc3C)nc21,1.9%,/,13.2%,-0.3%,3.8%[59 µM],/
CC1(c2ccc(Cl)cc2)NC(=O)N(CC(=O)NCCC2=CCCCC2)C1=O (centres undefined),-0.2%,27.1,53.6%,2.0%,0.891µM*,0.0
Nc1c(C(=O)O)cnc2c(-c3ccc(Cl)cc3)cnn12,28.2µM*,-22.0,-3.8%,28.2µM*,?,-20.4
CC1=C(C(=O)OCC2CCCCC2)C(c2ccc(Cl)cc2Cl)CC(=O)N1 (centres undefined),2.0%,/,6.6%,-17.1%,11.0%[59 µM],/
COc1cc(/C=C2/C(=O)N(c3ccc([N+](=O)[O-])cc3)N=C2N2CCOCC2)ccc1O,?,-3.6,?,-7.4%[11.4 µM],-41.8%,1.2
CC(C)(C)c1cc(C(=O)CCN2CCOCC2)cc(C(C)(C)C)c1O,2.2%,-7.4,23.0%,-8.7%,50.1µM*,-9.7
Cc1c(C(=O)N2CCCCCC2)c(S(=O)(=O)N(Cc2ccccc2)C(C)(C)C)c(C)n1C,?,/,24.7%,-29.3%,9.7%[59 µM],/
O=C(COC(=O)c1ccc(Br)o1)Nc1ccc2[nH]c(=O)[nH]c2c1,7.1%,-20.9,25.4%,-9.8%,17.2%[12.7 µM],/
O=C(CCN1CCOCC1)c1ccc2c(c1)OCCO2,3.2%,-1.3,27.5%,-11.1%,8.91µM*,-0.9
O=C1c2oc3ccccc3c(=O)c2C(c2ccccc2F)N1Cc1ccc2c(c1)OCO2 (centres undefined),1.3%,/,7.9%,-15.5%,-31.2%[59 µM],/
O=C1CC(c2ccc(Cl)cc2)SC(N(c2ccccc2)c2ccccc2)=N1 (centres undefined),-11.8%,1.3,10.6%,-23.6%,-4.2%[59 µM],9.4
COc1cc(-c2nc(Cn3nnc(C(=O)Nc4cc(C)cc(C)c4)c3C)c(C)o2)cc(OC)c1OC,?,/,-10.4%,-12.6%,-33.9%[59 µM],/
Cc1ccc(NS(=O)(=O)c2ccc3[nH]c4c(c3c2)CCCCCC4)cc1C,-26.6%,/,-16.8%,?,?,/
COc1ccc(-c2nc(-c3cccs3)c(-c3cccs3)[nH]2)cc1OC,-5.1%,?,-31.7%,-8.8%,-7.4%[12.7 µM],-73.0*
COC(=O)Nc1ccc2c(c1)N(C(=O)CCCl)c1ccccc1S2,-11.1%,-3.9,21.8%,-27.5%,-10.4%,-2.8
O=C(O)c1c2c(nc3ccccc13)/C(=C/c1ccc(O)cc1)CC2,39.8µM*,?,-20.0%,56.2µM*,22.4µM*,/
NC(=O)N/N=C/c1coc2ccc(O)cc2c1=O,-15.5%,2.0,51.7%,-14.7%,/,2.7
CCC1(c2ccccc2)NC(=O)N(CC(=O)Nc2ccc(Cl)c(S(=O)(=O)N3CCCCC3)c2)C1=O (centres undefined),-5.8%,-14.8,-2.3%,-25.5%,-3.8%[12.7 µM],6.2
O=S(=O)(c1ccc2c(c1)OCCO2)N1CCN(S(=O)(=O)c2c(Cl)cc(C(F)(F)F)cc2Cl)CC1,/,/,/,-13.0%,/,/

# Screening results from PubChem.
